# Bioassay records from PubChem BioAssay.
# This is a sample that favours compounds with a hit; in the whole collection about 6.6% have one here.
# Autofluor counter – counter-screen for toxin protease inhibitors: compound fluorescence; compound autofluorescence counterscreen, microsphere flow cytometry; hits give high values; fluorescence intensity (no concentration beside the values); 360,000 tested, 3.1% active; AID 624483; in the data active = fluorescence intensity above about 16000; inconclusive = no clear call, values can overlap the other calls
# BoNT F protease – inhibitors of Botulinum neurotoxin F light chain protease; Multiplex microsphere protease cleavage assay, flow cytometry; inhibition, % at 10 µM; 360,000 tested, 0.22% active; in the data active = inhibition above about 35%, passing the limit was not always enough; inconclusive = no clear call, values can overlap the other calls
# FBA Mtb inh – inhibitors of M. tuberculosis fructose-bisphosphate aldolase; P9WQA3; purified M. tuberculosis FBA, fluorescence read-out; inhibition, % at 1 µM; 360,000 tested, 2.3% active; in the data active = inhibition above about 27%
# BoNT A protease – BoNT A light chain protease inhibition. multiplex microsphere protease substrate cleavage, flow cytometry. inhibition, % at 10 µM. 360,000 tested, 0.17% active. AID 588499
# Anthrax LF prot – blocks Bacillus anthracis lethal factor protease | P15917 | multiplex microsphere protease cleavage assay, LF | inhibition, % at 10 µM | 360,000 tested, 0.12% active | AID 588501
# GDH-TPI inh – inhibits GDH-TPI coupling enzymes, artifact for Mtb FBA screen; GDH-TPI coupled enzyme counterscreen, NADH absorbance; inhibition, % at 4.8 µM; 360,000 tested, 1.2% active; AID 588335; in the data active = inhibition above about 30%
# Numbers stand for hits; 0 = inactive; ? = inconclusive; - = no result given; + = active, no number. Cut-off read from the data, not from the text of the source, unless noted: active = inhibition above about 30%; inconclusive = no clear call, values can overlap the other calls; inactive = below that.
SMILES,Autofluor counter,BoNT F protease,FBA Mtb inh,BoNT A protease,Anthrax LF prot,GDH-TPI inh
C/C(=N\NC(=O)Cc1ccc(Cl)cc1)c1ccc(F)cc1,0,35,0,0,0,0
CC(=O)Nc1ccc(N2C(C(C)=O)=NN(c3ccccc3)C2c2cccs2)cc1 (stereo unspecified),19872,0,0,0,0,0
CCOC(=O)C1=C(O)C(=O)N(Cc2cccnc2)C1c1ccc(OC)cc1 (stereo unspecified),0,0,0,0,0,0
c1ccc(CCCN2CCN(c3ccccc3)CC2)cc1,0,0,0,0,0,0
O=C(CCNS(=O)(=O)c1ccccc1F)N1CCN(C/C=C/c2ccccc2)CC1,0,0,0,0,0,0
CC(=O)N(C)c1ccc(NC(=O)c2ccccc2C(=O)O)cc1,21123,0,0,?,0,0
NC(=O)CNC1CC(=O)N(CCc2ccccc2)C1=O (stereo unspecified),23483,0,0,0,0,0
Cc1ccc(CNC(=O)c2cccc(-n3cnnn3)c2)cc1,23751,0,0,0,0,0
CCOc1ccc(/C=C/[N+](=O)[O-])c2ccccc12,0,0,0,47.0,0,0
C(=C\CSc1ncn[nH]1)/CSc1ncn[nH]1,20380,0,0,0,0,0
COc1ccc(-c2cc(-c3nnc(COC(=O)CC4CC5CCC4C5)o3)c3ccccc3n2)cc1OC (stereo unspecified),0,0,0,52,0,0
O=C(Nc1cc(Cl)cc(Cl)c1)C(NCCO)c1ccccc1 (stereo unspecified),22640,0,0,0,0,0
CCOc1ccccc1NC(=O)c1ccc(F)c(S(=O)(=O)N2CCC3(CC2)OCCO3)c1,17156,0,0,?,0,0
CC(=O)Nc1cccc(-c2nc3ccc(NC(C)=O)cc3[nH]2)c1,0,0,+,0,0,0
CCOC(=O)C1C(c2ccccc2O)NC(=O)NC1(O)C(F)(F)F (stereo unspecified),0,0,0,0,0,0
COc1ccc(C2Nc3ccccc3NC3=C2C(=O)CC(C)(C)C3)c(OC)c1OC (stereo unspecified),0,0,0,0,0,0
COC(=O)C(Cc1cnc[nH]1)NC(=O)C1CCC(=O)N1 (stereo unspecified),22414,0,0,?,0,0
O=C(Nc1ccc(Br)cc1F)c1cccnc1,0,0,0,0,0,0
COC(=O)[C@@]1(Cc2ccc(F)cc2)[C@H]2c3cc(C(=O)N(C)C)n(Cc4ccc(C)c(F)c4F)c3C[C@H]2CN1C(=O)c1ccccc1,0,0,-,0,0,-
CC1C(=O)NN=C1C(=O)N/N=C\c1ccc(O)cc1O (stereo unspecified),0,0,0,0,0,62
Cc1ccc(NC(=S)NCc2cccn2C)cc1,22735,0,0,0,0,0
COC(=O)c1nccnc1N,0,0,145.5,0,0,0
O=C(Nc1cccc(C(F)(F)F)c1)c1cc2c(s1)-c1ccccc1OC2,0,0,0,0,0,0
O=C(Cc1c(F)cccc1Cl)NNC(=O)c1cccs1,0,0,0,0,0,0
Cc1nc2c(OCc3ccc(C(F)(F)F)cc3)cccn2c1N(C)Cc1cccs1,0,0,0,0,0,0
SMILES,Autofluor counter,BoNT F protease,FBA Mtb inh,BoNT A protease,Anthrax LF prot,GDH-TPI inh
COc1ccc(-c2cn3ccccc3n2)cc1OC,20804,0,159,0,0,0
CCOc1ccc(-c2cn[nH]c2N)cc1,23738,0,0,0,0,0
COc1ccc(C=C(C#N)C(=O)c2ccccc2)cc1,0,0,-,0,0,-
CN(CC(=O)Nc1ccc(Cl)c(C(F)(F)F)c1)C(=O)c1cccc(N2C(=O)CCC2=O)c1,0,0,0,0,0,0
CC(=O)Nc1ccc(NC(=O)C(C)OC(=O)C2(c3ccccc3F)CCCC2)cc1 (stereo unspecified),0,0,0,0,0,0
O=c1[nH]c(C2CCCN(S(=O)(=O)c3cccc(F)c3)C2)nc2c1nnn2Cc1ccccc1 (stereo unspecified),0,0,0,0,0,0
CCCCNc1c(-c2ccc(SC3CCCCC3)cc2)nc2ccccn12,0,0,50,0,0,0
CN(C(=O)CN1C(=O)S/C(=C\c2ccc(Cl)cc2)C1=O)C1CCS(=O)(=O)C1 (stereo unspecified),0,0,0,0,0,38
Fc1ccccc1N1CC(c2ccccc2)C(c2cccs2)=N1 (stereo unspecified),0,0,161.0,0,0,0
COc1c(F)c(F)c(C(=O)O)c(Nc2ccc(C)cc2C)c1F,0,0,0,0,0,0
Cc1cccn2c(=O)c3cc(C(=O)NCC4CCCO4)c(=N)n(C4CCCC4)c3nc12 (stereo unspecified),0,0,+,0,0,0
CCCCn1c(N)c(N(CCOC)C(=O)COC(=O)c2ccccc2NCCO)c(=O)[nH]c1=O,0,0,124.4,0,0,0
N#CCC(=O)Nc1ccc(C(=O)OCC(=O)NC2CCCCCC2)cc1,0,0,0,0,0,0
CCCCCC(=O)Nc1c2c(nc3ccccc13)CCC2,0,0,0,0,0,0
CCOC(=O)c1cc(C)n(Cc2ccc(OCC)c(OC)c2)c1C,17147,0,0,0,0,0
Cc1ccc(S(=O)(=O)N/N=C\c2cn(CC(N)=O)c3ccccc23)cc1,?,0,0,0,0,0
Nc1cccc(N=[N+]([O-])c2cccc(N)c2)c1,0,0,0,0,0,0
O=C(COc1ccc2ccc(=O)oc2c1)NC1CCCC1,?,0,0,0,0,0
COCCCN1C(=O)c2ccc(C(=O)Nc3cccc(OC)c3)cc2C1=O,-,-,0,-,-,0
CCN(CC)c1ccc(N=Cc2c(O)n(CCc3ccc(OC)c(OC)c3)c(=O)[nH]c2=O)cc1,0,0,0,0,0,0
N#CCCN(CCC#N)c1nncs1,0,0,0,0,0,0
Cc1ccc(-c2cc(C(F)(F)F)n3ncc(C(=O)NCc4ccco4)c3n2)cc1,0,0,0,0,0,0
COc1cccc(C(=O)C2CCCN(Cc3ccccn3)C2)c1 (stereo unspecified),0,0,0,0,0,0
CCn1c(Cn2nnc(-c3ccccc3)n2)nnc1SCC(=O)Nc1cccc(C(C)=O)c1,0,0,0,0,0,0
CC1(C(=O)NS(=O)(=O)C2CC2)CCN(C(=O)C2(c3ccc(Cl)cc3)CCCC2)C1 (stereo unspecified),0,0,0,0,0,0
SMILES,Autofluor counter,BoNT F protease,FBA Mtb inh,BoNT A protease,Anthrax LF prot,GDH-TPI inh
O=C(COC(=O)c1ccccc1O)Nc1ccc(OC(F)F)cc1,0,0,0,0,0,0
Cc1c(/C=N/Nc2nc3ccccc3[nH]2)c2ccccc2n1C,0,?,0,0,0,32.4
O=c1[nH]c2cc3c(cc2cc1CN(Cc1ccccc1)Cc1nnnn1Cc1ccco1)OCCO3,0,0,0,0,0,0
O=C(NCc1cc(Cl)cc(Cl)c1)c1csc(COCCO)n1,0,0,0,0,0,0
CCCC(=O)Nc1ccccc1NC(=O)CCC,0,0,0,0,0,0
COc1ccc(CCNC(=O)C2CC(=O)N(C3CCCCCCC3)C2)cc1OC (stereo unspecified),24165,0,0,0,0,0
CCCCC(=O)Nc1sc2c(c1C(=O)OCC)CCC(C=O)=C2Cl,21678,0,0,?,0,0
CCOc1ccc2ccccc2c1/C=N/NC(=O)CNC(=O)c1ccccc1F,0,0,0,0,0,0
